Holding throughout (parameters): scale not given: direction of the effect not stated beside the values
Experiment [1] deals with Protein translocase subunit SecA (Escherichia coli (strain K12)) (UniProt P10408). Briefly: Assay to Identify E. coli SecA ATPase Inhibitors. Type of experiment: functional. The conditions noted are these: 30 µM.
The target of experiment [2] is T1, Ubiquitin-activating enzyme e1, putative (Leishmania donovani (strain BPK282A1)) (UniProt E9BSI1).
T1 sequence (whole entry): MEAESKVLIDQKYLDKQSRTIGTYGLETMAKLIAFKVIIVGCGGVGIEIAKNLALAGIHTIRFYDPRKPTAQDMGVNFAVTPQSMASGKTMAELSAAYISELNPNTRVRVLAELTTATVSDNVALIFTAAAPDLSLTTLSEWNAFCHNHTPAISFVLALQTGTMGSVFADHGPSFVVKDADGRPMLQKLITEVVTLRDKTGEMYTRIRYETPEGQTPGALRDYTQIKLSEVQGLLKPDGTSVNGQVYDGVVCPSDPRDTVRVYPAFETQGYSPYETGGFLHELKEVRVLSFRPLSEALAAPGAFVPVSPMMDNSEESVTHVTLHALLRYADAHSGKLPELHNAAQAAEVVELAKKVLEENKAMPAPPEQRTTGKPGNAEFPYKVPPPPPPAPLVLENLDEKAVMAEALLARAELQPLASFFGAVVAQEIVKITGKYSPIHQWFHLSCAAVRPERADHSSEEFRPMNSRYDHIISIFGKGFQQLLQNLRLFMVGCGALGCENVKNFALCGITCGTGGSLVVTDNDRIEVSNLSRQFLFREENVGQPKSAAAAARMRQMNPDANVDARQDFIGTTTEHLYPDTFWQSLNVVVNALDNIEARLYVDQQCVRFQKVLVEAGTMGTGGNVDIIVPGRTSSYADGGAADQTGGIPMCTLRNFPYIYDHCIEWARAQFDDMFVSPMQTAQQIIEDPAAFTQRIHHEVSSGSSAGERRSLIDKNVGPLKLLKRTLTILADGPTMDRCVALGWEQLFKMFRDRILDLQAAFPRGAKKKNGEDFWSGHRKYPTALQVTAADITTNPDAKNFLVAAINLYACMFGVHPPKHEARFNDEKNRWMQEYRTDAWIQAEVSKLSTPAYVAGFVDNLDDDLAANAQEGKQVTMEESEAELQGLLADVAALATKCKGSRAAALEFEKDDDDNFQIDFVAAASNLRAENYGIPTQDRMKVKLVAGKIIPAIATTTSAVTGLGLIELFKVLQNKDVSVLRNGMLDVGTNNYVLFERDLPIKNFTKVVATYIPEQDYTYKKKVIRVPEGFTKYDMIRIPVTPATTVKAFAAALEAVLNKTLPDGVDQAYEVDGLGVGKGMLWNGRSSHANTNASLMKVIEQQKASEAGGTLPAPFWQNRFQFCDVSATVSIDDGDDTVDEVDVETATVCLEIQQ
Briefly: Leishmania donovani Ubiquitin Activating Enzyme (LdE1). Type of experiment: functional. Particulars: 30 µM.

Experiment [3] deals with AMP-activated protein kinase, AMPK (Homo sapiens) (UniProt P54646+O43741+P54619+Q9UGJ0+Q9Y478+Q13131+Q9UGI9). The experiment is described as follows: AMP-dependent Kinase enzyme assay. An in vitro enzyme assay that detects ADP turnover that is directly proportional to AMPK activity. This uses naive AMPK that is activated during the assay with MK-8722. Type of experiment: functional. Particulars: 30 µM.

Experiment [4] deals with Sialic acid-binding Ig-like lectin 9 (Homo sapiens) (UniProt Q9Y336). Briefly: Hs-Siglec9 ALPHAscreen SOP 20170721. The conditions noted are these: 10 µM. On the technique in general: In Alpha technology, singlet oxygen from a donor bead excites a nearby acceptor bead.
Chain of Sialic acid-binding Ig-like lectin 9 (Homo sapiens) (Q9Y336 whole entry): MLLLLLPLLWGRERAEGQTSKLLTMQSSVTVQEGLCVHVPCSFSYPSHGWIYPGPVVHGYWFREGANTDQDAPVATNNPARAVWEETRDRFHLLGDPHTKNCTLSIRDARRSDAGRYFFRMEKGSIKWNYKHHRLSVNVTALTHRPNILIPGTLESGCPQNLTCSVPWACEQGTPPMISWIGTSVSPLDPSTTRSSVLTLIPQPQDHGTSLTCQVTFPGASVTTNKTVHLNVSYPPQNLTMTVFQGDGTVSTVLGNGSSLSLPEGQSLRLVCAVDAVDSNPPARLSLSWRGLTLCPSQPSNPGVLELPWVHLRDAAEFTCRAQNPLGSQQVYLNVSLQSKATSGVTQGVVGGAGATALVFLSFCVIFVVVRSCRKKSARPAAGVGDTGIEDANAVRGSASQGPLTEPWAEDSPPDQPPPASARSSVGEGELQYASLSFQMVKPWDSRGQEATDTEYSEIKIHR
The next experiment has as its system Trypanosoma cruzi. The experiment is described as follows: Trypanosoma cruzi phosphomannomutase and mannose-1-phosphate guanylyltransferase assay. Type of experiment: functional. The conditions noted are these: 10 µM.
Experiment [5] has as its target T2, Arginase-2, mitochondrial (Homo sapiens) (UniProt P78540).
T2 sequence (whole entry): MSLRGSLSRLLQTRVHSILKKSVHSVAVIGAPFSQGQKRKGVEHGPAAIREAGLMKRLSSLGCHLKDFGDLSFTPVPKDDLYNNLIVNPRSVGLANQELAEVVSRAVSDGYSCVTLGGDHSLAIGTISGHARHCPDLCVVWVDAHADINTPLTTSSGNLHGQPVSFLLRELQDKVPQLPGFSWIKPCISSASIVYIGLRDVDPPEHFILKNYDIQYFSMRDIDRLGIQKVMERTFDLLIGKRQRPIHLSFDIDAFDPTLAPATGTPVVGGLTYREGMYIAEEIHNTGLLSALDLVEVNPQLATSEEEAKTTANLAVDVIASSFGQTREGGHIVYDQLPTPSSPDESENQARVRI
Briefly: in vitro enzyme assay to detect the production of urea directly proportional to the activity of Arginase II. Further: in the data most compounds retested in dose-response had high values. Type of experiment: functional. The conditions noted are these: 33.3 µM.

The target in experiment [6] is T3, Proteasome subunit beta (Trypanosoma cruzi) (UniProt O96673).
T3 sequence (whole entry): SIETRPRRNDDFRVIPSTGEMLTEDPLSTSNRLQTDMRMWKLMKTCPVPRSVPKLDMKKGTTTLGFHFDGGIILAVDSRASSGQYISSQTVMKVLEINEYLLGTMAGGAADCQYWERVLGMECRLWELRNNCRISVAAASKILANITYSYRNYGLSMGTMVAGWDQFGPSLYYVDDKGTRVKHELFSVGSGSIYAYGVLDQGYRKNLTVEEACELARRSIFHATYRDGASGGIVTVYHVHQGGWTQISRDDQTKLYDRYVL
Briefly: Trypanosoma cruzi proteasome chymotrypsin-like activity (TcProtChymo) assay. Further: in the data most compounds retested in dose-response had high values. Type of experiment: functional. Particulars: 9.37 µM.

The species entered for a further experiment is Homo sapiens. Briefly: To identify inhibition of the IFN signalling (Jak-Stat) pathway via expression of an eGFP reporter gene under the control of an IFN-stimulated response element (ISRE) containing MxA promoter. Type of experiment: functional. The conditions noted are these: 30 µM. On the technique in general: A reporter such as luciferase makes a cellular process visible.

For experiment [7], the target named is T4, Tyrosyl-tRNA synthetase, putative (Trypanosoma cruzi (strain CL Brener)) (UniProt Q4DSP6).
T4 sequence (whole entry): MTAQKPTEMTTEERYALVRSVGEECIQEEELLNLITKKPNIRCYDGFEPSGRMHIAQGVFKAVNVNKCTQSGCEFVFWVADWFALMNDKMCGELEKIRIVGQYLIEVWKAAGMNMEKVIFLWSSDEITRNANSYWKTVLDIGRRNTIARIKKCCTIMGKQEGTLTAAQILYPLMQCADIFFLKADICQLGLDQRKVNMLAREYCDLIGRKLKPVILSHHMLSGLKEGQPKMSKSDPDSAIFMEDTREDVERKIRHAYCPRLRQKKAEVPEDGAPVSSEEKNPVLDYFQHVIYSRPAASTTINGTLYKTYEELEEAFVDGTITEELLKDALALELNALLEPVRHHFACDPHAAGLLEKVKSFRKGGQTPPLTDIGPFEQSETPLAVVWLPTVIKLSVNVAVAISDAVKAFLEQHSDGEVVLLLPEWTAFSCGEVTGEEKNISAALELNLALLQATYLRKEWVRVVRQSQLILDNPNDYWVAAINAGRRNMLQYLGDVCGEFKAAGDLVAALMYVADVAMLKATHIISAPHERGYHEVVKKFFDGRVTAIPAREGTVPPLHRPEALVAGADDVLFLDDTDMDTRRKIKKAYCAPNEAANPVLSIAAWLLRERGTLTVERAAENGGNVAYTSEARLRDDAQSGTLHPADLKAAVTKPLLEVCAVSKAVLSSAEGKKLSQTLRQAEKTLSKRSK
Briefly: Trypanosoma cruzi tyrosyl tRNA synthetase (TcYRS) _High Tyrosine SOP. Further: in the data most compounds retested in dose-response had high values. Particulars: 30 µM. Type of experiment: functional.

The target of experiment [8] is T4, Tyrosyl-tRNA synthetase, putative (Trypanosoma cruzi (strain CL Brener)). Briefly: Trypanosoma cruzi tyrosyl tRNA synthetase (TcYRS) SOP. Type of experiment: functional. Particulars: 30 µM.
In experiment [9] the target is Chromo domain-containing protein 1 (Saccharomyces cerevisiae (strain ATCC 204508 / S288c) (Baker's yeast)) (UniProt P32657). The experiment is described as follows: ScCHD-1 Enzyme Inhibition Assay. Further: in the data most compounds retested in dose-response had high values. Type of experiment: functional. Particulars: 30 µM.
Chain of Chromo domain-containing protein 1 (Saccharomyces cerevisiae (strain ATCC 204508 / S288c) (Baker's yeast)) (P32657 whole entry, the tested form may be a part): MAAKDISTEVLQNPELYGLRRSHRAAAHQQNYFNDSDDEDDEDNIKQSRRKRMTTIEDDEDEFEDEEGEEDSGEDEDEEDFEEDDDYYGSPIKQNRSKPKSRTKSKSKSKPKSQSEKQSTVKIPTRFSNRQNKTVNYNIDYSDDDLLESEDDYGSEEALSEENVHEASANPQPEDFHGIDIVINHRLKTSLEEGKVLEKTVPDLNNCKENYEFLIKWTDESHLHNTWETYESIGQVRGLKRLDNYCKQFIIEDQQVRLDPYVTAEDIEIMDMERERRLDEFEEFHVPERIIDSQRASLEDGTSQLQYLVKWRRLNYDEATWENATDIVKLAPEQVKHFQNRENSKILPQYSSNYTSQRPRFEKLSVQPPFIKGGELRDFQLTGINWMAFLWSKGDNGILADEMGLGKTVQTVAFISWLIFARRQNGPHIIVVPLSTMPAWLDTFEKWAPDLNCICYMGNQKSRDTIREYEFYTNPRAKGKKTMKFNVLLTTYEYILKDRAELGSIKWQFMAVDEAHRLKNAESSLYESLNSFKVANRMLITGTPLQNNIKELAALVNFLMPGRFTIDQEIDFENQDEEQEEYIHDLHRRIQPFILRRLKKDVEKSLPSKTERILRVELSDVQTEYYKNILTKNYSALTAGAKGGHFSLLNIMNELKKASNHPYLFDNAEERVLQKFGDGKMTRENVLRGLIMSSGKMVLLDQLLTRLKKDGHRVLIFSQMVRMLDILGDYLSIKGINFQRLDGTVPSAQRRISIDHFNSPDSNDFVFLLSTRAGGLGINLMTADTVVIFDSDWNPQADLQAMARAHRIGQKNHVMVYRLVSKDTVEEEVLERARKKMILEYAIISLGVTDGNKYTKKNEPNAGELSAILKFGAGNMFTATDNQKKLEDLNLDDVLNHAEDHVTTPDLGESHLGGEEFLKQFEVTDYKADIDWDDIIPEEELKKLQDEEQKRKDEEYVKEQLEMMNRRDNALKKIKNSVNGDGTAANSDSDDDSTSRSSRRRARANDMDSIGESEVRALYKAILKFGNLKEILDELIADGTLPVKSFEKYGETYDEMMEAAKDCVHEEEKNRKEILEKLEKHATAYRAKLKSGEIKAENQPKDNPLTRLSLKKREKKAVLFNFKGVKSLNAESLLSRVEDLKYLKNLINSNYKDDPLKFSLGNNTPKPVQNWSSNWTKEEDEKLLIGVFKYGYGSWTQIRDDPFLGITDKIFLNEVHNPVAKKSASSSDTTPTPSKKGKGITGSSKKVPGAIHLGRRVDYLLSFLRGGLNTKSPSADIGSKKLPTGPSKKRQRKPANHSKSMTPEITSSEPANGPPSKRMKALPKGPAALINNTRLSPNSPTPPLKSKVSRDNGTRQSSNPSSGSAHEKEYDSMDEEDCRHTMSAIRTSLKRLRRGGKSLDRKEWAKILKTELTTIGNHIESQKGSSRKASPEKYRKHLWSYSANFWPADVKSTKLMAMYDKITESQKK

Molecules are shown by their SMILES. For some of these results: Measured potencies and affinities stand elsewhere.

Chain of Protein translocase subunit SecA (Escherichia coli (strain K12)) (P10408 whole entry): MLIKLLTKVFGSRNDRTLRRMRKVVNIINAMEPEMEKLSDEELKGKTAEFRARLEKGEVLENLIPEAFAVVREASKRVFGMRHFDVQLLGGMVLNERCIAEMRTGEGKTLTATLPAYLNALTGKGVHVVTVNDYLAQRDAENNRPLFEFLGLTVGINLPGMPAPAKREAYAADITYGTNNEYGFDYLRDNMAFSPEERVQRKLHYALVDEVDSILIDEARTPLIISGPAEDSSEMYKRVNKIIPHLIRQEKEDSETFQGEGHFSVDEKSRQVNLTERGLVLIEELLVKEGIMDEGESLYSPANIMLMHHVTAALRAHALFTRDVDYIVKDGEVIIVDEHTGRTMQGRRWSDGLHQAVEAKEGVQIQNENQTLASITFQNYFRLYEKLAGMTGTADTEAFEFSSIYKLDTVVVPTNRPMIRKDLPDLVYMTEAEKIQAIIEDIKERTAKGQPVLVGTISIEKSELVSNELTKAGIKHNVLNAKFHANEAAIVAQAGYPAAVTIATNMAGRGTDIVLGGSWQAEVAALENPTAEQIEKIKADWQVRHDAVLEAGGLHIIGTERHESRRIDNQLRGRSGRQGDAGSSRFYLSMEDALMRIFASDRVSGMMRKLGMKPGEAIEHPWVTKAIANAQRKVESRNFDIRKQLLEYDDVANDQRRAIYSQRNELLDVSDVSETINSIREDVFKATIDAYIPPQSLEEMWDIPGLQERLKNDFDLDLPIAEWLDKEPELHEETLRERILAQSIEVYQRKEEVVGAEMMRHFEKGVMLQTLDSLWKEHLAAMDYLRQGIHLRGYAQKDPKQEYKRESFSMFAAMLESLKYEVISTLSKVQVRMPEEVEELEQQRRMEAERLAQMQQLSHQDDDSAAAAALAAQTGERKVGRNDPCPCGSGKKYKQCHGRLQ

In the case of `Cc1ccccc1C1CCCN1C(=O)CN1CC2(CCNCC2)OC1=O` (stereo unspecified), the Percent Effect in [1] was -4.66%; in [2] it was 8.11%; in experiment [3], -3.53%; in [4], 12.1%; in the experiment on Trypanosoma cruzi it was 6.76%; in [5], 0%. Further, the Percent Effect in experiment [6] was 13.1%; in the experiment filed under Homo sapiens it was -1.19%; in experiment [7], 4.76%; in experiment [8], 9.76%; in [9], 87.8%.

Regarding `CCN1CCC(NC(=O)CN2CCCC2Cn2nc(C)cc2C)CC1` (stereo unspecified), the Percent Effect in experiment [1] is -3.31%; in experiment [2] it was 2.7%; in [3], -2.56%; in experiment [4], 6.76%; with Trypanosoma cruzi it was -3.3%; in experiment [5], -5.61%. Moreover, the Percent Effect was -0.54% in experiment [6]; 3.04% in the experiment filed under Homo sapiens; 4.43% in experiment [7]; 1.24% in [8]; 0.399% in experiment [9].

Take `O=C(CCc1ccc(Cl)s1)N1CCCC(n2cncn2)C1` (stereo unspecified): the Percent Effect in [1] is -2.21%; in experiment [2] it was -2.53%; in experiment [3] it was 3.52%; in [4] it was 6.43%; in the experiment with Trypanosoma cruzi, -0.0944%; in [5] it was 5.32%. The Percent Effect in [6] was -3.36%; in the experiment listed under Homo sapiens, -2.4%; in experiment [7], 0.493%; in experiment [8], -1.27%; in experiment [9], 0.688%.

Consider `CC(O)CN1CCN(C(=O)c2ccc(N(C)C)nc2)CC1` (stereo unspecified), for which the Percent Effect in [1] was -1.4%; in [2], 33.8%; in experiment [3] it was -9.23%; in experiment [4], 0.151%; in the experiment on Trypanosoma cruzi, 4.68%; in [5], 0%. Further, the Percent Effect is 11% in experiment [6]; 8.66% in the experiment filed under Homo sapiens; 7.77% in experiment [7]; 9.76% in [8]; -4.89% in experiment [9].

Consider `COc1ccc(-c2csc(N)c2C#N)cc1OC`, for which the Percent Effect in experiment [1] was -2.5%; in experiment [2], 6.67%; in [3], -9.01%; in experiment [4] it was 5.81%; with Trypanosoma cruzi it was 4.91%; in experiment [5], -6.16%. Further, the Percent Effect was 7.02% in experiment [6]; 12.1% in the experiment listed under Homo sapiens; 1.06% in [7]; 0% in experiment [8]; -1.98% in experiment [9].

`COCCCC1(CO)CCCN(CCc2ccccc2)C1` (stereo unspecified): the Percent Effect in [1] was -1.32%; in [2], -2.74%; in experiment [3], -1.63%; in experiment [4] it was -2.32%; in the experiment with Trypanosoma cruzi, -5.09%; in experiment [5], 0.909%. For the same molecule, the Percent Effect in experiment [6] was -0.887%; in the experiment listed under Homo sapiens, -2.97%; in experiment [7], 1.07%; in experiment [8], 2.5%; in experiment [9], -2.34%.

For `C=C(C)C(=O)N1CCC(C(=O)c2cc(C)cnc2N)CC1`, the Percent Effect in [1] was -7.55%; in experiment [2], 5.33%; in experiment [3], 0.0671%; in experiment [4], 1.76%; in the experiment with Trypanosoma cruzi, 7.09%; in experiment [5], -1.63%. Besides, the Percent Effect in experiment [6] is 5.55%; in the experiment filed under Homo sapiens, 11.8%; in [7], 7.45%; in [8] it was 14.1%; in experiment [9] it was -3.43%.

With `FC(F)(F)COCCN1CCCC(c2noc(C3CC3)n2)C1` (stereo unspecified), the Percent Effect was -2.95% in experiment [1]; 5.33% in [2]; -7.13% in experiment [3]; 6.38% in experiment [4]; 7.3% in the experiment with Trypanosoma cruzi; -0.521% in experiment [5]. Moreover, the Percent Effect is 16.7% in experiment [6]; 16.5% in the experiment listed under Homo sapiens; 3.83% in experiment [7]; 11.1% in experiment [8]; 101% in [9].

In the case of `CCCOc1cc(CNC(=O)Nc2cccnc2N2CCCC2)ccn1`, the Percent Effect in [1] was -1.55%; in experiment [2], -2.7%; in experiment [3], -14.8%; in [4], 5.9%; in the experiment on Trypanosoma cruzi it was -1.04%; in experiment [5] it was 4.81%. The Percent Effect in [6] was 5.77%; in the experiment filed under Homo sapiens, 6.16%; in [7] it was -0.493%; in experiment [8], 3.7%; in experiment [9] it was -5.59%.

Regarding `CC1(C(=O)N2CCOCC2)CN(Cc2ccccc2F)CCO1` (stereo unspecified), the Percent Effect is -2.69% in [1]; 8% in experiment [2]; 12% in experiment [3]; 4.39% in experiment [4]; -4.13% in the experiment with Trypanosoma cruzi; 0.699% in [5]. In addition, the Percent Effect was -1.15% in experiment [6]; 17% in the experiment filed under Homo sapiens; 3.19% in experiment [7]; 8.97% in experiment [8]; -1.88% in [9].

`COc1ccc(NC(=O)CNc2cccc3c2CCCC3)c(OC)c1`: the Percent Effect is -6.64% in [1]; -2.7% in experiment [2]; -0.0771% in [3]; 0.268% in experiment [4]; -5.57% in the experiment with Trypanosoma cruzi; -3.23% in [5]. The Percent Effect in experiment [6] is 6.95%; in the experiment listed under Homo sapiens, -3.03%; in experiment [7], -6.45%; in experiment [8], -11.1%; in [9], -3.27%.
